Bioassay records deposited in PubChem by National Center for Advancing Translational Sciences (NCATS).
RORgamma inh: qHTS for inhibitors of ROR gamma transcriptional activity. Nuclear receptor ROR-gamma (Mus musculus), P51450. Drosophila S2 Gal4-RORgamma UAS-luciferase reporter, 20 h. Potency, µM (top dose mostly 53.6 µM), for inactives: at the top dose activity change, negative = inhibition, hits mostly inhibitors. 5.4% of 310,000 active. AID 2551, 2010; note: potency is the fitted concentration of half-maximal effect; % is set by controls: 0 for no effect and ±100 for the full control effect; nearly all actives have a fitted effect of over 60% in size
Target sequence (P51450 whole entry, looked up, the tested form may be a part): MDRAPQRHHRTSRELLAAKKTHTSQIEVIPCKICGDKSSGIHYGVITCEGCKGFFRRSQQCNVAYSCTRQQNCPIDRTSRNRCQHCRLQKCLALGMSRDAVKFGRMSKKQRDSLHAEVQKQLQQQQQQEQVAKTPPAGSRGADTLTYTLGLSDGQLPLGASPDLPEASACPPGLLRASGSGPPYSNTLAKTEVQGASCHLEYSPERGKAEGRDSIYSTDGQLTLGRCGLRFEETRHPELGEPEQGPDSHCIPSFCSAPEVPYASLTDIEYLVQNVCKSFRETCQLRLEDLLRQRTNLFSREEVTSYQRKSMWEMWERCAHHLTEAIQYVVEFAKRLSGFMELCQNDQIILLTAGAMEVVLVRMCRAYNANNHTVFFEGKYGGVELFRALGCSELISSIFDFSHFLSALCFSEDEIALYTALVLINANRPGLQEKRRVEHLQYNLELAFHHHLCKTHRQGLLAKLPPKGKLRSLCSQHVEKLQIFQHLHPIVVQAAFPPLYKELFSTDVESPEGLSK
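Compounds are pin-transferred onto Drosophila Schneider cells expressing a copper-inducible Gal4–ROR gamma transactivation domain fusion. After 1 hr, copper sulfate is added to 700 uM final; luciferase is read 20 hr later.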
IL-1B inflam inh: qHTS for Inhibitors of Inflammasome Signaling: IL-1-beta AlphaLISA Primary Screen. THP-1 LPS/ATP IL-1B secretion, AlphaLISA, 16 h; stronger effect = lower value. activity change, % at 57.5 µM. 4.7% of 360,000 active; in the data active = activity change below about -50%; inconclusive = mostly about -30% to -49%; note: % is set by controls: 0 for no effect and ±100 for the full control effect
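THP-1 cells pretreated 1 hr with compounds (up to 57.5 uM final), then stimulated with LPS (250 ng/mL final) plus ATP (1.25 mM final); secreted IL-1B measured by AlphaLISA after 16 hr, decreased signal indicating inhibition.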
MCF10A rerep: A quantitative high throughput screen for small molecules that induce DNA re-replication in MCF 10a normal breast cells. 2.9% of 350,000 active. MCF 10A DNA re-replication, Hoechst nuclear intensity, 48 h. Potency, µM (highest dose often 46.1 µM), without a hit: at the top dose activity, positive = re-replication, actives largely listed as activators; note: potency is the fitted concentration of half-maximal effect; % of control where 0% means no effect; nearly all actives have a fitted effect of over 50% in size
SW480 rerep: A quantitative high throughput screen for small molecules that induce DNA re-replication in SW480 colon adenocarcinoma cells; AID 624297, 2012; Potency, µM (highest dose often 46.1 µM), for the others: top-dose re-replication activation, actives largely listed as activators; SW480 DNA re-replication, Hoechst DNA content imaging, 48 h; 1.8% of 340,000 active; note: potency is the fitted concentration of half-maximal effect; % of control where 0% means no effect; nearly all actives have a fitted effect of over 55% in size
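Image-based read-out: total Hoechst fluorescence of nuclei (405 nm excitation, 500-530 nm emission), with hits raising the fraction of high-intensity nuclei. SW480 colon cells incubated 48 hr with compounds at 37 C.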
VP16 counter: VP16 counterscreen qHTS for inhibitors of ROR gamma transcriptional activity; Drosophila S2 Gal4-VP16 UAS-luciferase, luminescence, 20 h; Potency, µM (top dose mostly 53.6 µM), for the others: top-dose activity, negative = inhibition, hits mostly inhibitors; 3.5% of 310,000 active;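 note: Gal4-VP16 expression switched on by copper sulfate through the metallothionein promoter; potency is the fitted concentration of half-maximal effect; % is set by controls: 0 for no effect and ±100 for the full control effect; nearly all actives have a fitted effect of over 50% in size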
Starred values were filed as active, the others as inactive; u = inconclusive; x = not tested or not shown; [ ] = dose if it differs, or a comment. The list is not random: actives were taken first. Their share in the collection is about 11%. Unless noted, calls come from the whole dose curve; as a rule, active = well fitted curve in the direction sought with a large enough effect; inconclusive = small, poorly fitted or top-dose-only effect, or another doubt; inactive = no such curve, though single readings can be large; an effect the other way counts as inactive or inconclusive.

SMILES	RORgamma inh	IL-1B inflam inh	MCF10A rerep	SW480 rerep	VP16 counter
OCCNc1ncnc2c1ncn2[C@H]1CN(Cc2ccc3c(c2)OCO3)C[C@@H](CO)O1	x	-3	x	x	x
Cc1ccc(S(=O)(=O)N2CCCC(C(=O)NCCc3ccc(Cl)cc3)C2)cc1 (stereo not given)	x	-16	x	x	x
CC(C)C(=O)Nc1ccc(NC(=O)c2ccc([N+](=O)[O-])cc2Cl)cc1	u	17	3%	5%	18%
O=C(NC1CCCCCCC1)c1ccccc1-c1ccccc1	5%	-14	13%	-3%	3%
N#CCSc1nc2c(c(C3CC=CCC3)c1C#N)CCC2 (stereo not given)	-18%	5	21µM*	0%	3%
CCn1nc(NC(=O)c2ccccn2)c2cc3cc(C)ccc3nc21	5µM*	-14	24%	u	7.1µM*
CC(C)(CO)NCc1c(OCc2ccc(Cl)cc2)ccc2ccccc12	-18%	-106*	u	u	-12%
CC1Cc2ccccc2N1C(=S)NC(=O)c1cccc(Br)c1 (stereo not given)	1.1µM*	22	18%	18%	0.79µM*
O=C(c1c(O)c2ccc(Cl)cc2[nH]c1=O)C1CC1	7%	x	x	x	-1%
S=c1nc(SCc2ccccc2)[nH]c2ccccc12	1.4µM*	33	30%	-76%	10µM*
COC(=O)CC1COc2ccccc2N1C(=O)c1ccc(OC)cc1 (stereo not given)	21%	8	-2%	1%	5%
Cc1cc(=O)oc2cc3c(cc12)OCCN3	12%	7	8.2µM*	u	15%
OCCN(CCO)c1ccc(C(c2ccccc2Cl)c2ccc(N(CCO)CCO)cc2Cl)c(Cl)c1	14µM*	u	u	10%	u
COc1ccc(N2CCN(C(=O)CCS(=O)(=O)c3ccc4c(c3)CCN4C(=O)C3CC3)CC2)cc1	-24%	-6	u	5.8µM*	-3%
CC(=O)Nc1ccc(N/C(N)=N/c2nc(C)cc(C)n2)cc1	-16%	-93*	6%[9.22 µM]	-11%	3%
COc1cccc2cc(C(=O)NCc3ccco3)c(=O)oc12	-14%	-13	13%	-4%	-14%
COC(=O)c1cc(OC)c(OC)cc1NCC(=O)Nc1ccc(C)cc1	64%	-52*	2%	-51%	-6%
CCN(CC)S(=O)(=O)c1ccc(C)c(NC(=S)NC2CCCCC2)c1	10µM*	24	4%	19%	u
Cc1ccc(-n2ncc(N(C)C)c(Cl)c2=O)cc1	11µM*	-11	6%	2%	u
CCOC(=O)C1=CCN(S(=O)(=O)c2ccc(Br)cc2)C1c1ccccc1 (stereo not given)	x	4	x	x	x
Cc1ccc(C)c(Nc2nc(N)c3ccccc3n2)c1	-7%	x	23%	-2%	u
COc1ccccc1/C=C/c1nc(C#N)c(N(C)C)o1	19%	-8	23µM*	u	26%
CC1=NN(C(N)=S)C(=O)C1N=Nc1ccccc1C (stereo not given)	0.1µM*	-7	2%	u	0.045µM*
O=C(O)c1ccccc1NC(=O)c1cc(-c2ccccc2)nc2ccccc12	u	17	u	-8%	-8%
CCCCc1c(-c2ccccc2OC)ncn1CCc1ccc(OC)cc1	x	-79*	x	x	x
SMILES	RORgamma inh	IL-1B inflam inh	MCF10A rerep	SW480 rerep	VP16 counter
CC1CC2CCCC(O)=C2C(=O)O1 (stereo not given)	x	-8	1%	2%	x
O=[N+]([O-])c1cc(/C=N/n2c(-c3ccncc3)n[nH]c2=S)ccc1Cl	-16%	-7	u	u	-13%
COc1cc(C(=S)N2CCOCC2)ccc1OC(=O)c1ccc([N+](=O)[O-])cc1[N+](=O)[O-]	u	0	14%	-2%	13µM*
O=c1oc2cc(O)ccc2cc1-c1nc2c(s1)CCc1ccccc1-2	-6%	17	u	3.7µM*	-21%
O=S(=O)(Nc1nc2ccccc2nc1N1CCc2ccccc2C1)c1ccc(Cl)cc1	33%[10 µM]	-9	6%	u	u
O=C(NC1=NCCS1)c1cc2ccccc2o1	7.1µM*	-1	2%	-1%	8.9µM*
O=C1C=C(NCc2ccc(Cl)cc2Cl)C2(CCCCC2)O1	1%	u	9.2µM*	u	-1%
COc1ccccc1CNC(=O)CCNC(=O)C1CCN(S(=O)(=O)c2ccccc2)CC1	-26%	21	-10%	-8%	-2%
CC(NC(=O)c1ccc(NC(=O)CC2SC(N3CCCC3)=NC2=O)cc1)c1ccc(S(N)(=O)=O)cc1 (stereo not given)	x	-1	-7%	-4%	x
O=C(NCC(=O)N(c1cccc(F)c1)C(C(=O)NCC1CCCO1)c1ccccc1)c1ccco1 (stereo not given)	6.3µM*	-2	-2%	0%	3%
Cc1ccc(/C=N/NC(=O)c2ccncc2)cc1	-11%	23	-25%	-27%[1.84 µM]	-11%
CCCCCCCN(C(=O)CCl)c1ccccc1C	u	-106*	0%	7.3µM*	u
Cc1cc(C=O)c(C)n1-c1ccc(Oc2ccc([N+](=O)[O-])cn2)cc1	1%	7	6%	17%	u
COc1ccc(N=Cc2c(O)n(-c3cccc(C)n3)c(=O)c3ccccc23)cc1	36%	-17	-2%	-5%	-19%
Nc1nonc1-n1nnc(C(=O)N/N=C/c2ccccc2Cl)c1CN1CCOCC1	7%	5	0%	-2%	1%
O=S(=O)(NCc1ccccc1)c1ccccc1Br	15%	6	2%	-34%	-8%
CCc1ccc2nc(/N=C(\N)NC(=O)c3ccccc3)nc(C)c2c1	-2%	-15	12%	1%	5%
COC(=O)C(=Cc1ccc(OCc2ccc([N+](=O)[O-])cc2)c(OC)c1)C(=O)OC	16µM*	-92*	1.5µM*	25%	-9%[0.365 µM]
Cn1c(N)c(-c2nc3cccnc3n2C)sc1=S	-7%	15	-1%	1%	4%
Cc1ccc(NC2=CC(=O)CC(c3ccco3)C2)c(N)c1 (stereo not given)	u	-4	10µM*	27%	3%
CN(Cc1ccccc1)C(=O)COC(=O)CNS(=O)(=O)c1ccc2ccccc2c1	x	-5	4%	-3%	x
COC(=O)[C@@]1(Cc2ccc(OC)cc2)[C@@H]2C(=CC(=O)[C@H]2CC(=O)C(=O)N(C)C)CN1C(=O)c1ccccc1	u	-76*	u	u	u
COc1ccccc1N(Cc1ccccc1)S(=O)(=O)c1cc(C(=O)O)ccc1Cl	-37%	29	18µM*	2%	-11%
O=C(NCCc1c[nH]c2ccccc12)C(=O)c1c[nH]c2ccccc12	u	-18	-6%	-2%	17%
